This passage reports outcome and AC50 results from PubChem BioAssay (EPA / NIEHS).

The source made the active and inactive calls. Rule for the calls: active = hit-call score of the fitted dose curve at least 0.9, where 1 is the maximum; inactive = score below 0.9.

Details in all cases: mRNA level, 48 h; actives raise or lower the signal
Read-out in one assay: MYC, MYC (gene 4609)
The experiment in a line: LTEA_HepaRG_MYC: Life Technologies and Expression Analysis (LTEA) Assay for MYC using HepaRG (AID 2283518). The procedure, abridged:
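Differentiated human HepaRG cells, plated 48 h then switched to serum-free induction medium, were exposed in duplicate for 48 h to 8-point half-log series up to 100 uM in 0.5% DMSO. MYC mRNA measured by qRT-PCR, normalized to ACTB/GAPDH/POLR2A.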

Read-out in assay [1]: matrix metalloproteinase-3 (MMP3), MMP3 (gene 4314)
The experiment in a line: LTEA_HepaRG_MMP3: Life Technologies and Expression Analysis (LTEA) Assay for matrix metalloproteinase-3 (MMP3) using HepaRG (AID 2283519). The procedure, abridged:
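Human liver HepaRG cultures received chemicals (top concentration 100 uM, 0.5% DMSO) for 48 h in duplicate. MMP3 mRNA induction or loss was then assessed via TaqMan qRT-PCR with housekeeping-gene normalisation.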

Read-out in assay [2]: Paternally Expressed 10 (PEG10), PEG10 (gene 23089)
Nature of the assay: LTEA_HepaRG_PEG10: Life Technologies and Expression Analysis (LTEA) Assay for Paternally Expressed 10 (PEG10) using HepaRG (AID 2283520).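 For AC50: PEG10 transcript by qRT-PCR normalised to ACTB GAPDH and POLR2A.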 Summed up: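 qRT-PCR read-out: PEG10 mRNA normalised to three housekeeping genes, fitted bidirectionally against 0.5% DMSO vehicle. HepaRG cells received test chemicals for 48 h in serum-free induction medium, 8 points, top 100 uM, half-log steps.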

Read-out in assay [3]: Nuclear factor NF-kappa-B p105 subunit (Homo sapiens) (UniProt P19838)
The experiment in a line: LTEA_HepaRG_NFKB1: Life Technologies and Expression Analysis (LTEA) Assay for Nuclear Factor Kappa B Subunit 1 (NFKB1) using HepaRG (AID 2283521).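 Note: TaqMan qRT-PCR transcript normalised to ACTB GAPDH and POLR2A housekeeping genes.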 The procedure, abridged: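 Differentiated human HepaRG cells in serum-free induction medium with 0.5% DMSO were exposed for 48 h to eight half-log concentrations, top 100 uM, in duplicate. NFKB1 mRNA measured by Fluidigm TaqMan qRT-PCR, normalised to ACTB, GAPDH and POLR2A; bidirectional fit versus DMSO.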

Read-out in assay [4]: Protein phosphatase 2A (PPP2R4), PTPA (gene 5524)
The experiment in a line: LTEA_HepaRG_PPP2R4: Life Technologies and Expression Analysis (LTEA) Assay for Protein phosphatase 2A (PPP2R4) using HepaRG (AID 2283522). Summed up:
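HepaRG, 48 h exposure, 8-pt half-log series from 100 uM, 0.5% DMSO vehicle, duplicates. Readout: PPP2R4 mRNA, Fluidigm qRT-PCR, housekeeping-normalized. Bidirectional curve fit vs DMSO baseline.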

Read-out in assay [5]: Phosphatase and tensin (PTEN), PTEN (gene 5728)
The experiment in a line: LTEA_HepaRG_PTEN: Life Technologies and Expression Analysis (LTEA) Assay for Phosphatase and tensin (PTEN) using HepaRG (AID 2283523). Summed up:
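Expression of PTEN is quantified in the human liver line HepaRG following two days of dosing (top concentration 100 uM, half-log dilutions, 0.5% DMSO). Values derive from bidirectional curve fitting relative to DMSO controls.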

Read-out in assay [6]: solute carrier (SLC22A1), SLC22A1 (gene 6580)
Nature of the assay: LTEA_HepaRG_SLC22A1: Life Technologies and Expression Analysis (LTEA) Assay for solute carrier (SLC22A1) using HepaRG (AID 2283524). Summed up:
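Transcript induction or suppression of SLC22A1 in human HepaRG cultures is scored after 48 h chemical treatment, with DMSO (0.5%) as baseline for bidirectional fitting. Concentrations span eight half-log points topping at 100 uM.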

Read-out in assay [7]: Pyruvate Dehydrogenase Kinase 4 (PDK4), PDK4 (gene 5166)
The experiment in a line: LTEA_HepaRG_PDK4: Life Technologies and Expression Analysis (LTEA) Assay for Pyruvate Dehydrogenase Kinase 4 (PDK4) using HepaRG (AID 2283525). The procedure, abridged: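 Eight-point, half-log concentration series (max 100 uM, 0.5% DMSO) applied to differentiated HepaRG cells for 48 h in duplicate. Endpoint: PDK4 mRNA induction or repression by qRT-PCR against DMSO baseline.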

Read-out in assay [8]: Nuclear factor erythroid 2-related factor 2 (Homo sapiens) (UniProt Q16236)
The experiment in a line: LTEA_HepaRG_NFE2L2: Life Technologies and Expression Analysis (LTEA) Assay for Nuclear factor erythroid 2-related factor 2 (NFE2L2) Transcription Factor using HepaRG (AID 2283527).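 For outcome: TaqMan qRT-PCR transcript level normalised to ACTB GAPDH and POLR2A housekeeping genes.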 Summed up: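 Human liver HepaRG line treated in duplicate for 48 h with an eight-point series topping at 100 uM. Gene expression of NFE2L2 by qRT-PCR, bidirectionally fitted against the vehicle control.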

Read-out in assay [9]: succinate dehydrogenase complex iron sulfur subunit B (SDHB), SDHB (gene 6390)
The experiment in a line: LTEA_HepaRG_SDHB: Life Technologies and Expression Analysis (LTEA) Assay for succinate dehydrogenase complex iron sulfur subunit B (SDHB) using HepaRG (AID 2283528). Summed up:
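HepaRG cells (~100,000/well, plated 48 h) exposed in duplicate for 48 h in serum-free induction medium to 8-point half-log series from 100 uM in 0.5% DMSO; mRNA by qRT-PCR normalised to ACTB, GAPDH, POLR2A; bidirectional fit versus DMSO.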

Read-out in assay [10]: Signal transducer and activator of transcription 3 (Homo sapiens) (UniProt P40763)
Nature of the assay: LTEA_HepaRG_STAT3: Life Technologies and Expression Analysis (LTEA) Assay for Signal transducer and activator of transcription (STAT3) using HepaRG (AID 2283529). Summed up:
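In this transcriptional endpoint, HepaRG cultures receive test chemicals at up to 100 uM for 48 h, tested in duplicate. STAT3 mRNA is normalized to ACTB, GAPDH and POLR2A.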

Read-out in assay [11]: solute carrier (SLCO1B1), SLCO1B1 (gene 10599)
The experiment in a line: LTEA_HepaRG_SLCO1B1: Life Technologies and Expression Analysis (LTEA) Assay for solute carrier (SLCO1B1) using HepaRG (AID 2283530). The procedure, abridged: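 Differentiated human HepaRG cells, plated 48 h, switched to serum-free induction medium and exposed in duplicate for 48 h to 8 half-log concentrations (top 100 uM) in 0.5% DMSO. SLCO1B1 mRNA by TaqMan qRT-PCR, normalized to ACTB/GAPDH/POLR2A.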

Read-out in assay [12]: Transforming Growth Factor (TGFA), TGFA (gene 7039)
The experiment in a line: LTEA_HepaRG_TGFA: Life Technologies and Expression Analysis (LTEA) Assay for Transforming Growth Factor (TGFA) using HepaRG (AID 2283532). The procedure, abridged:
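Gene expression of TGFA was quantified by qRT-PCR after human HepaRG cells were treated for 48 h with test chemicals (eight concentrations, highest 100 uM, 0.5% DMSO). Activity in either direction was fitted relative to DMSO.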

Read-out in assay [13]: Transforming Growth Factor (TGFB1), TGFB1 (gene 7040)
The experiment in a line: LTEA_HepaRG_TGFB1: Life Technologies and Expression Analysis (LTEA) Assay for Transforming Growth Factor (TGFB1) Transporter using HepaRG (AID 2283533). The procedure, abridged:
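Differentiated human HepaRG cells in serum-free induction medium were exposed in duplicate for 48 h to eight concentrations (top 100 uM, half-log steps, 0.5% DMSO). TGFB1 mRNA was quantified by qRT-PCR, normalized to ACTB, GAPDH, POLR2A, and fitted bidirectionally against DMSO.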

Read-out in another assay: TIMP1, TIMP1 (gene 7076)
The experiment in a line: LTEA_HepaRG_TIMP1: Life Technologies and Expression Analysis (LTEA) Assay for TIMP1 using HepaRG (AID 2283534).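 For outcome: TaqMan qRT-PCR signal normalized to ACTB GAPDH and POLR2A housekeeping genes.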 The procedure, abridged: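 Differentiated human HepaRG cells in serum-free induction medium were exposed 48 h to chemicals (8 half-log concentrations, top 100 uM, 0.5% DMSO). TIMP1 mRNA was quantified by TaqMan qRT-PCR, normalized to ACTB/GAPDH/POLR2A; bidirectional fit versus DMSO.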

Read-out in assay [14]: Tumor necrosis factor receptor 1 (TNFRSF1A), TNFRSF1A (gene 7132)
Nature of the assay: LTEA_HepaRG_TNFRSF1A: Life Technologies and Expression Analysis (LTEA) Assay for Tumor necrosis factor receptor 1 (TNFRSF1A) using HepaRG (AID 2283535). The procedure, abridged: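 Differentiated human HepaRG cells were exposed in duplicate for 48 h in serum-free induction medium to eight concentrations (top 100 uM, half-log steps, 0.5% DMSO). TNFRSF1A mRNA was quantified by qRT-PCR, normalized to ACTB, GAPDH and POLR2A, then fitted bidirectionally against DMSO.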

Read-out in assay [15]: Thyroid Hormone Responsive (THRSP), THRSP (gene 7069)
Nature of the assay: LTEA_HepaRG_THRSP: Life Technologies and Expression Analysis (LTEA) Assay for Thyroid Hormone Responsive (THRSP) using HepaRG (AID 2283536). The procedure, abridged: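 Cell model: human HepaRG, approx. 100,000 cells/well, 0.5% DMSO vehicle. Exposure lasts 48 h; phenobarbital 1 mM serves as induction positive control. Gene expression is measured by qRT-PCR against three endogenous control genes.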

Read-out in assay [16]: UDP glucuronosyltransferase (UGT1A1), UGT1A1 (gene 54658)
Nature of the assay: LTEA_HepaRG_UGT1A1: Life Technologies and Expression Analysis (LTEA) Assay for UDP glucuronosyltransferase (UGT1A1) using HepaRG (AID 2283538). Summed up: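 HepaRG, 48 h chemical exposure (top 100 uM, half-log 8-pt, 0.5% DMSO vehicle), duplicate wells; qRT-PCR (TaqMan, Fluidigm array) for UGT1A1 mRNA, housekeeping-normalized; bidirectional curve fit vs DMSO baseline.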

Read-out in assay [17]: NAD(P)H dehydrogenase [quinone] 1 (NQO1), NQO1 (gene 1728)
Nature of the assay: LTEA_HepaRG_NQO1: Life Technologies and Expression Analysis (LTEA) Assay for NAD(P)H dehydrogenase [quinone] 1 (NQO1) using HepaRG (AID 2283526). The procedure, abridged: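 qRT-PCR read-out (Fluidigm TaqMan), normalized to three housekeeping genes, after 48 h chemical exposure of HepaRG cells. Concentrations: eight points, top 100 uM, half-log steps, 0.5% DMSO vehicle. Gain or loss of signal fitted relative to DMSO.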

Read-out in assay [18]: sulfotransferase 2A1 (SULT2A1), SULT2A1 (gene 6822)
Nature of the assay: LTEA_HepaRG_SULT2A1: Life Technologies and Expression Analysis (LTEA) Assay for sulfotransferase 2A1 (SULT2A1) using HepaRG (AID 2283531). The procedure, abridged: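 Differentiated human HepaRG cells in serum-free induction medium were exposed for 48 h to eight half-log concentrations (top 100 uM, 0.5% DMSO). SULT2A1 mRNA was measured by qRT-PCR, normalized to ACTB, GAPDH and POLR2A, and fitted bidirectionally against DMSO.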

Sequence of Nuclear factor NF-kappa-B p105 subunit (Homo sapiens) (P19838 whole entry, looked up): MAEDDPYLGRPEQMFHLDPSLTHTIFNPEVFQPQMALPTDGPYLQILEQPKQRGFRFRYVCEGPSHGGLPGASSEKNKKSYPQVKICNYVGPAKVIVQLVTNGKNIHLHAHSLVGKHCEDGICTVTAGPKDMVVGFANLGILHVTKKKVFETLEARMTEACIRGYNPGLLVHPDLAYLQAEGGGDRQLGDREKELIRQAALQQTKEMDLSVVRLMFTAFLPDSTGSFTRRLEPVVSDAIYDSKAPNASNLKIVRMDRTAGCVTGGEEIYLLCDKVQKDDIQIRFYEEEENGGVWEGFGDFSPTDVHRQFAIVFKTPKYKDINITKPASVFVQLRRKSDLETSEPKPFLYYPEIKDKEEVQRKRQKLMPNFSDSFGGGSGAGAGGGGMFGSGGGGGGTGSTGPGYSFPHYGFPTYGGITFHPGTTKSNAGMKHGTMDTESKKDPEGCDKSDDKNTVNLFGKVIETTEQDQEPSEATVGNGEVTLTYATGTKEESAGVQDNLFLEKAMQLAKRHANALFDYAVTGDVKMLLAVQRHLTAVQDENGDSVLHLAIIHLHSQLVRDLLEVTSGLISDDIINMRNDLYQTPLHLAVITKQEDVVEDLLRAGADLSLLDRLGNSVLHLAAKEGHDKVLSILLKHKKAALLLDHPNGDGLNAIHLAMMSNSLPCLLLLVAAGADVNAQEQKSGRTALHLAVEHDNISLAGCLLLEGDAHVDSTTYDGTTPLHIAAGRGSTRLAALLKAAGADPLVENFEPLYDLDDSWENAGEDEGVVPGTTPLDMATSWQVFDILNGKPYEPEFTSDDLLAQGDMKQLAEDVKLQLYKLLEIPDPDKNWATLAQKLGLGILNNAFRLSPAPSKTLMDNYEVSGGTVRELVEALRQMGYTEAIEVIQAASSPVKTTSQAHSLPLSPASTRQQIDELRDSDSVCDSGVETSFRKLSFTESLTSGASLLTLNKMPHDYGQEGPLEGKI
Sequence of Signal transducer and activator of transcription 3 (Homo sapiens) (P40763 whole entry, looked up): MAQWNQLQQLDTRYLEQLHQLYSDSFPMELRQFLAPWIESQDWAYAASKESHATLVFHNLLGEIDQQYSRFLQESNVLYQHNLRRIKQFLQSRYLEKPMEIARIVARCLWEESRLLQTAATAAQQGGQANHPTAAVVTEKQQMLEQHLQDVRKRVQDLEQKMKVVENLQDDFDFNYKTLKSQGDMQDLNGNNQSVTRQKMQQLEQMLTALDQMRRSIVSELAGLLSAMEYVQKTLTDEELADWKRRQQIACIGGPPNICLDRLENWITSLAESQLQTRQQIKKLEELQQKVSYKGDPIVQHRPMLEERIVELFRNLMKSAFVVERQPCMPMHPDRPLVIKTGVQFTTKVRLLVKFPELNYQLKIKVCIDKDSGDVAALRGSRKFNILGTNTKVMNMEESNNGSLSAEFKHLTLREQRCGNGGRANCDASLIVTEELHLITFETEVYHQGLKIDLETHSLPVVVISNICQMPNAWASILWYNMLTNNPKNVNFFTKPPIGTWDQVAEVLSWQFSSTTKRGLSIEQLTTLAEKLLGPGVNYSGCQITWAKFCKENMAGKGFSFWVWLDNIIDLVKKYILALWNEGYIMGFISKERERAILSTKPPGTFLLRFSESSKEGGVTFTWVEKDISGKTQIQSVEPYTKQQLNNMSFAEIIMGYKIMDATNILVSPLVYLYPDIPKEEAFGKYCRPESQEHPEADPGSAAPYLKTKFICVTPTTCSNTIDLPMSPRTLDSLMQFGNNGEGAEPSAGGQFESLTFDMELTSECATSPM
Sequence of Nuclear factor erythroid 2-related factor 2 (Homo sapiens) (Q16236 whole entry, looked up): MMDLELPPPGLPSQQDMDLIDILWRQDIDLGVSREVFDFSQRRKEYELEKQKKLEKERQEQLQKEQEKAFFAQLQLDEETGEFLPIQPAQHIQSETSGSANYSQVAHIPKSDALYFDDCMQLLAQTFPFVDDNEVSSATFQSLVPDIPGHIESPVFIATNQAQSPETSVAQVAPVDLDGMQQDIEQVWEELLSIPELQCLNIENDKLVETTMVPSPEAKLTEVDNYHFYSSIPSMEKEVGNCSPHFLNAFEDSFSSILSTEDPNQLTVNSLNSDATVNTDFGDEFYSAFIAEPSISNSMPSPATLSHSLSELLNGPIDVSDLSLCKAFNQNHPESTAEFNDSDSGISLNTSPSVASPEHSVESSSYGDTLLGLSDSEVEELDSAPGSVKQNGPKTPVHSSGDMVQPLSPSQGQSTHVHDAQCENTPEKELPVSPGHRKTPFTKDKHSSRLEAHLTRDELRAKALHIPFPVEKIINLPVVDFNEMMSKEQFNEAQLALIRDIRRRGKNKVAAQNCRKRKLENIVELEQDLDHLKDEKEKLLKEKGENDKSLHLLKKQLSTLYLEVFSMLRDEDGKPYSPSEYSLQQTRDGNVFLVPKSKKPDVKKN

The AC50 is the concentration at which the activity in the assay is half-maximal. For `O=C(O)c1cccc(C[C@@H]2COc3ccc(OCc4nc5cc(F)ccc5s4)cc3[C@@H]2O)c1`, the outcome in the assay with MYC, MYC (gene 4609) is “inactive”; in assay [1] it was “inactive”; in [3], “inactive”; in assay [4], “inactive”; in [5] it was “inactive”; in assay [7], “inactive”. Moreover, the outcome is “inactive” in assay [8]; “inactive” in assay [9]; “inactive” in [10]; “inactive” in assay [12]; “inactive” in assay [13]; “inactive” with TIMP1, TIMP1 (gene 7076). In addition, the result in [14] and in assay [16] was inactive. Moreover, the AC50 in assay [2] is 50 µM (active); in assay [6] it was 93.4 µM (active); in assay [11], 92.3 µM (active); in assay [15], 80.5 µM (active).

Turning to `COc1cc(C(C)C)c2c(c1)S(=O)(=O)N(COc1cc(=O)n3cccc(OCCN4CCCCC4)c3n1)C2=O`, the outcome in the assay with MYC, MYC (gene 4609) was “inactive”; in assay [3], “inactive”; in assay [4], “inactive”; in [17], “inactive”; in assay [9] it was “inactive”; in assay [10], “inactive”. Further, the compound was classed as inactive in assay [12], in [13] and in assay [14]. Also, the AC50 in assay [1] is 19.7 µM (active); in assay [2] it was 19.5 µM (active); in [5] it was 22.6 µM (active); in assay [6] it was 20.8 µM (active); in assay [8], 22.8 µM (active); in [11], 21.1 µM (active). In addition, the AC50 with TIMP1, TIMP1 (gene 7076) was 19.8 µM (active); in [15], 20.8 µM (active).

Consider `CCCCCCOC(=O)CC(CC(=O)OCCCCCC)(OC(=O)CCC)C(=O)OCCCCCC`, for which the outcome is “inactive” with MYC, MYC (gene 4609); “inactive” in [1]; “inactive” in assay [2]; “inactive” in assay [3]; “inactive” in assay [4]; “inactive” in assay [5]. Moreover, the result in [6], in assay [8], in assay [9], in [10], in assay [11] and in assay [18] was inactive. The outcome in assay [12] is “inactive”; in assay [13], “inactive”; with TIMP1, TIMP1 (gene 7076), “inactive”; in assay [14] it was “inactive”; in assay [15], “inactive”.

As for `CC(=O)c1ccccc1`, the outcome with MYC, MYC (gene 4609) was “inactive”; in assay [1], “inactive”; in assay [2] it was “inactive”; in assay [3], “inactive”; in [4], “inactive”; in [5], “inactive”. Further, the result in [6], in [7], in assay [8], in [9], in [10] and in [11] was inactive. Further, the outcome in assay [12] is “inactive”; in [13], “inactive”; with TIMP1, TIMP1 (gene 7076) it was “inactive”; in assay [14], “inactive”; in assay [15], “inactive”; in assay [16], “inactive”.
